Results taken from PubChem BioAssay (Tox21).
Results filed as inconclusive are left out. The source made the active and inactive calls. Calls follow the shape of the full dose curve.

Test: qHTS assay to identify small molecule agonists or antagonists of the thyroid stimulating hormone receptor (TSHR) signaling pathway - wild type cell line counter screen (AID 1259384)
Conditions: HEK293 wild type, cAMP HTRF counter-screen; series mostly up to 92.4 µM
How it was run: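 Wild-type Hek293 cells, 800/well, 18 h at 37C, then compound with Ro20-1724 for 30 min RT. cAMP by HTRF (cAMP-d2/anti-cAMP cryptate), 1 h RT, fluorescence read. 15 concentrations, triplicates.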

SMILES | outcome
CC(C)(C)C(=O)Cl | inactive
O=C1C2CC=CCC2C(=O)N1SC(Cl)(Cl)Cl (stereo unspecified) | inactive
O=C(Cl)C(Cl)Cl | inactive
C/C=C/CC#N | inactive
S=C=S | inactive
O=C1CC(=O)NC(=O)N1 | inactive
CCN(CCO)CCO | inactive
ClC1=C(Cl)C2(Cl)C(CBr)CC1(Cl)C2(Cl)Cl (stereo unspecified) | inactive
CCOC(=O)c1ncn2c1CN(C)C(=O)c1c(I)cccc1-2 | inactive
COc1ccccc1OC | inactive
c1cncc([C@@H]2CCCCN2)c1 | inactive
CCOP(=S)(OCC)Oc1ccc(Cl)cc1Cl | inactive
CC(Cc1ccccc1)NCCn1cnc2c1c(=O)n(C)c(=O)n2C (stereo unspecified) | inactive
CC(C)(O)C(Cl)(Cl)Cl | inactive
O=C(Cl)CCl | inactive
C=C1C[C@@H]2[C@H](CC[C@]3(C)C(=O)CC[C@@H]23)[C@@]2(C)C=CC(=O)C=C12 | inactive
CCN(CCO)CCn1c(Cc2ccccc2)nc2c1c(=O)n(C)c(=O)n2C | inactive
CC[C@H](N)c1ccccc1 | inactive
C=CC1(C)OC(=O)N(c2cc(Cl)cc(Cl)c2)C1=O (stereo unspecified) | inactive
CN=CNc1ccc(C)cc1C | inactive
O=C(Cl)C(Cl)(Cl)Cl | inactive
CCOC(=O)C(Cl)Cc1cc(-n2nc(C)n(C(F)F)c2=O)c(F)cc1Cl (stereo unspecified) | inactive
Cc1cc(OC(=O)N(C)C)nn1C(=O)N(C)C | inactive
O=C(O)c1c(Cl)ccc2cc(Cl)cnc12 | inactive
COP(=O)(OC)O/C(C)=C/C(=O)N(C)C | inactive
Cn1c(CCCC(=O)O)nc2cc(N(CCCl)CCCl)ccc21 | inactive
